CtBP-E1A inh: blocks the CtBP interaction with E1A. AlphaScreen GST-E1A/His-CtBP binding, 1536-well; active compounds read low. activity change, % (test concentration not listed). 340,000 compounds, 0.49% hits. AID 651724; in the data active = activity change below about -65%; inconclusive = mostly about -30% to -63%
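GST-E1A and His-tagged CtBP (125 nM each as 5X stock) were preincubated with pin-transferred compound for 2 h at 37 °C in the dark, then glutathione donor and nickel acceptor beads were added for 1 h before AlphaScreen reading.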
TDP1 inh: blocks human tyrosyl-DNA phosphodiesterase 1; AID 485290; Potency, µM (series often up to 130 µM), for the others: at the top dose activity change, negative = inhibition, actives largely listed as inhibitors; 350,000 compounds, 0.28% hits; recombinant TDP1, AlphaScreen DNA substrate cleavage; also: potency is read from the fitted curve at half-maximal effect; nearly all actives have a fitted effect of over 40% in size
Target sequence (Q9NUW8 whole entry, looked up): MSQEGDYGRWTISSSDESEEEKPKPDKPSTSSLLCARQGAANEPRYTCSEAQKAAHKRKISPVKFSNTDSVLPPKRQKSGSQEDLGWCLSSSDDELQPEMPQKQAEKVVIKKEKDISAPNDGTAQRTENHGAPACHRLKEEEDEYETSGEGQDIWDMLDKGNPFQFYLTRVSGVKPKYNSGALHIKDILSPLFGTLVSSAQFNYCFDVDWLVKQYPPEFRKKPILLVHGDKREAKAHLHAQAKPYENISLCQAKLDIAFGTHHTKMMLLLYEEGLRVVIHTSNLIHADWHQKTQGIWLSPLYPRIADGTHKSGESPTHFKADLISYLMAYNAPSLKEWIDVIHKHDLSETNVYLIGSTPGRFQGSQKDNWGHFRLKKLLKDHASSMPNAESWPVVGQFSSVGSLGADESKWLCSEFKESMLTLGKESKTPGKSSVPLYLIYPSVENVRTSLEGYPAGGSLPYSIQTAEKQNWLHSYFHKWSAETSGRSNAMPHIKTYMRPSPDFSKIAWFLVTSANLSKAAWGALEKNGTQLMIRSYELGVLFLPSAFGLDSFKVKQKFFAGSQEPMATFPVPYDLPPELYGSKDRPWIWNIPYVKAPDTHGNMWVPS
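Recombinant E. coli-expressed Tdp1 (1 nM) preincubated with compound 15 min at RT, then 5'-biotin/3'-phosphotyrosine-FITC DNA substrate (15 nM) added for 5 min. AlphaScreen beads (10 ug/ml) added, 10 min RT; tyrosine-FITC cleavage read as signal loss.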
IL-1B inflam inh: blocks inflammasome-driven IL-1 beta release | activity change, % at 57.5 µM | THP-1 LPS/ATP IL-1B secretion, AlphaLISA, 16 h; active compounds read low | 360,000 compounds, 4.7% hits; in the data active = activity change below about -50%; inconclusive = mostly about -30% to -49%
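THP-1 cells pretreated 1 hr with compounds (up to 57.5 uM final), then stimulated with LPS (250 ng/mL final) plus ATP (1.25 mM final); secreted IL-1B measured by AlphaLISA after 16 hr, decreased signal indicating inhibition.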
Six1-Eya2 blk: inhibitors of human Six1/Eya2 interaction. Q15475+O00167. AlphaScreen GST-Six1/His-Eya2 binding, biochemical; active compounds read low. activity change, % (test concentration not listed). 360,000 compounds, 0.56% hits; in the data active = activity change below about -65%; inconclusive = mostly about -30% to -63%
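AlphaScreen with GST-Six1 and His-Eya2 (5X mix: 250 nM and 500 nM), glutathione donor and nickel acceptor beads; buffer 50 mM Tris pH 8.0, 300 mM NaCl, 1 mM TCEP; 1 h at 37 C in the dark.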
TDP1 cell noCPT: qHTS for Inhibitors of human tyrosyl-DNA phosphodiesterase 1 (TDP1): qHTS in cells in absence of CPT. 420,000 compounds, 15% hits. DT40 Tdp1-/- hTDP1 cells, no CPT, ATP luminescence, 48 h. Potency, µM (titrated, usually from 46.2 µM), inactives show at the highest dose activity change, negative = growth inhibition, usual class: inhibitors; also: potency is read from the fitted curve at half-maximal effect; nearly all actives have a fitted effect of over 55% in size
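DT40 Tdp1-/-;hTDP1 cells, no CPT (DMSO vehicle only), 400 cells/well; compounds pin-transferred; ≥48 hr, 37 °C; CellTiter-Glo 30 min RT dark, luminescence read.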
DT40 TDP1 CPT: DT40-hTDP1 cell growth loss with CPT. chicken DT40 Tdp1-/-;hTDP1 cells + 20 nM CPT, ATP luminescence, 48 h. Potency, µM (top dose mostly 46.2 µM), inactives show at the highest dose activity change, negative = growth inhibition, usual class: inhibitors. 420,000 compounds, 12% hits. AID 686979; also: potency is read from the fitted curve at half-maximal effect; nearly all actives have a fitted effect of over 55% in size
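Chicken DT40 Tdp1-/- cells complemented with human TDP1, 400 cells/well, exposed to compounds plus 20 nM camptothecin for at least 48 h at 37 C; viability read as ATP content by CellTiter-Glo luminescence.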
The depositor's hits bear a star; u = inconclusive; x = not tested or not shown; [ ] = dose if it differs, or a comment. Compounds with a hit are over-represented: about 18% of the library has one in this group of screens. Unless noted, calls follow the shape of the dose curve; as a rule, active = well fitted curve in the direction sought with a large enough effect; inconclusive = small, poorly fitted or top-dose-only effect, or another doubt; inactive = no such curve, though single readings can be large; an effect the other way counts as inactive or inconclusive. % is scaled to controls: 0 for no effect and ±100 for the full control effect.

SMILES | CtBP-E1A inh | TDP1 inh | IL-1B inflam inh | Six1-Eya2 blk | TDP1 cell noCPT | DT40 TDP1 CPT
OC(COc1ccc2cc(Br)ccc2c1)CN1CCN(c2ccccn2)CC1 (stereo not drawn) | -4.1 | 6.6% | -11.6 | -9.0 | u | u
COc1ccc(S(=O)(=O)n2nc(OC(=O)c3c(-c4ccccc4Cl)noc3C)cc2N)cc1 | u | -1.0% | -23.7 | -72.4* | -0.7% | -4.2%
COc1cccc(-c2cc(C(=O)Nc3cccnc3)no2)c1 | 4.2 | 4.5% | 28.2 | 2.9 | 13µM* | 20.6µM*
COc1ccc(C2C(C#N)=C(N)Oc3cc(C)n(Cc4ccncc4)c(=O)c32)cc1 (stereo not drawn) | -2.5 | -5.8% | -9.3 | 1.7 | 2.06µM* | 4.61µM*
O=[N+]([O-])c1ccc(C=NNC(=S)Nc2ccc(F)cc2)cc1 | 0.0 | x | -0.2 | 15.7 | 2.91µM* | 1.46µM*
CCc1ccc(OCC(=O)N/N=C(\C)c2ccc(-n3ccnc3)cc2)cc1 | -16.7 | 5.5% | -20.5 | -24.6 | 16.4µM* | u
CCOc1ccc(-c2nnc(SCC(=O)NCc3ccc(C)cc3)nc2-c2ccc(OCC)cc2)cc1 | x | 5.2% | x | x | 13µM* | u
CCC(=O)NC(c1cc(Cl)c2cccnc2c1O)C(C)C (stereo not drawn) | x | 0.6% | x | x | x | x
CC(=O)O[C@]1(C(C)=O)CC[C@H]2C3C=C(Cl)C4=CC(=O)[C@@H]5C[C@H]5[C@]4(C)C3CC[C@@]21C (stereo partly drawn) | x | 10.9%[56.1 µM] | x | x | x | x
O=C(CSc1ccccc1)N1CCc2ccccc21 | 7.8 | 0.0% | 15.7 | 5.2 | -0.9% | -3.7%
COc1ccc(OC)c(CN2C(=O)c3ccccc3C2C(=O)NCC2CCCO2)c1 (stereo not drawn) | 7.4 | x | 4.9 | 0.5 | -3.9% | 0.5%
Cn1c(Cn2nnc3ccccc32)nnc1SCC(=O)N1c2ccccc2CCc2ccccc21 | -6.9 | 4.2% | -12.7 | -10.1 | u | 23.1µM*
CC1Oc2ccccc2C=C1/C=N/NC(=O)c1ccccc1O (stereo not drawn) | -3.2 | 0.0% | u | -16.5 | u | u
COc1ccc(C(=O)Nc2nnc(Cc3ccc(OC)c(OC)c3)s2)c(OC)c1 | -15.8 | x | -3.4 | -9.0 | u | 12.3%
COc1ccc(C2=CC(=O)C[C@H](c3ccc(OC)c(OC)c3)C2)cc1 | 4.2 | 4.4% | -29.1 | 21.8 | 18.4µM* | 13µM*
CC(C)(C)c1ccc(S(=O)(=O)NCc2ccc(C(=O)NCc3ccccn3)cc2)cc1 | 0.2 | 7.0% | -1.6 | 4.1 | 18.4µM* | 20.6µM*
COc1ccc(C)cc1NC(=O)c1sc2nc(C)nc(N3CCOCC3)c2c1C | 5.3 | x | 15.3 | 3.0 | u | 5.5%
Cc1ccc(Nc2nnc(SC(C)C(=O)NCC3CCCO3)s2)cc1C (stereo not drawn) | u | -0.2% | -5.9 | u | u | u
CN(C(=O)CN1CCN(c2cc(-c3ccc(-c4ccccc4)cc3)ncn2)CC1)c1ccccc1 | -17.0 | x | -14.9 | -2.9 | u | 23.1µM*
COc1ccc(-c2noc(CCC(=O)Nc3cc(Cl)c(OC)cc3OC)n2)cc1 | -0.6 | 5.1% | -3.6 | -2.4 | 18.4µM* | u
CCOC(=O)c1c(NC(=O)c2ccoc2C)sc(C)c1C | 2.1 | 3.6% | 0.1 | 8.1 | 20.6µM* | -8.6%
CC(=O)N1CCN(c2ccc(NC(=O)c3ccc(C(C)(C)C)cc3)cc2)CC1 | 3.5 | -2.8% | -95.0* | -3.3 | 25.9µM* | u
COc1ccc2nc(N(Cc3cccnc3)C(C)=O)sc2c1 | x | 2.6% | x | x | 4.1% | -7.2%
CSc1nc2c(c(=O)[nH]c(=O)n2C)n1Cc1ccc(Cl)cc1 | 3.7 | x | 20.5 | 1.0 | u | u
CN1C(=O)/C(=C/c2ccccc2F)Sc2ccc(C(=O)NCC3CCCO3)cc21 (stereo not drawn) | -16.6 | 5.3% | u | 15.0 | u | 23.1µM*
SMILES | CtBP-E1A inh | TDP1 inh | IL-1B inflam inh | Six1-Eya2 blk | TDP1 cell noCPT | DT40 TDP1 CPT
COC(=O)CCN(C(=O)c1ccc([N+](=O)[O-])cc1)c1ccccn1 | 3.0 | x | 9.5 | 1.0 | 7.2% | 27.1%
Cc1cc(Nc2nc3ccccc3nc2Cl)n(-c2ccc([N+](=O)[O-])cc2)n1 | 1.5 | 6.6% | -86.7* | -3.0 | 13µM* | 18.4µM*
COCc1cc(C2C(C(=O)c3ccco3)=C(O)C(=O)N2CCOCCO)ccc1O (stereo not drawn) | 5.8 | -6.9% | -3.6 | 3.4 | -6.7% | -5.6%
CC1(C(=O)Nc2cnc3ccccc3c2)CCN1Cc1ccccc1OC(F)F (stereo not drawn) | -9.3 | x | x | -12.1 | 16.4µM* | 23.1µM*
O=C(CSc1ccc(-c2ccc(F)cc2)nn1)N1CCCc2ccccc21 | 2.7 | 0.0% | 14.0 | -13.1 | u | 16.4µM*
COc1cccc(CN2CCC2(C)C(=O)Nc2cnc3ccccc3c2)c1F (stereo not drawn) | -5.5 | x | 0.0 | -8.1 | 18.4µM* | u
